Results from PubChem BioAssay (NCI).
About 83,000 compounds went through this panel and 20% of them were active in at least one assay; those are over-represented in the sample as a whole.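 Each cell line was grown in a 96-well plate and treated with one concentration of compound for 48 hours. Values below 10 were considered active.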 Active and inactive are the calls of the source.

What was measured:
Assay in all cases: NCI-60 one-dose screen, 48 h (100 = growth as untreated, 0 = no growth, -100 = all killed)
Conditions in all cases: 10 µM unless noted
[1] = system: T-47D breast
[2] = system: BT-549 breast
[3] = system: MDA-MB-435 melanoma
[4] = system: SW-620 colon
[5] = system: MCF7 breast
[6] = system: HCT-116 colon
[7] = system: HCC-2998 colon
[8] = system: KM12 colon

Measured: growth

COc1cc(NS(=O)(=O)c2ccc(-c3cnc(C4CC4)o3)cc2)ccc1F
active: [3] -21.3%
inactive: [1] 33.6% | [2] 44.6% | [4] 18% | [5] 12.7% | [6] 20.9% | [7] 38.4%

CC/C(=C(/c1ccc(Cl)cc1)c1ccc(OCCN(C)C)cc1)c1ccc(Cl)cc1
inactive: [1] 58.4% | [2] 82.7% | [3] 73.1% | [4] 55.8% | [5] 20.5% | [6] 56.7% | [7] 46.9%

C=C1CC[C@@H]2[C@](C)(COC(C)=O)[C@H](OC(C)=O)CC[C@@]2(C)[C@@H]1CC(Nc1ccc(S(=O)(=O)Nc2ncccn2)cc1)C1=CCOC1=O (stereo not given in full)
inactive: [1] 42.3% | [7] 32%
active: [2] -32% | [3] -14.8% | [4] -70% | [5] -19.6% | [6] -55% | [8] -13.2%

O=C1/C(=C/c2cn(-c3ccccc3)nc2-c2ccccc2)SC(=S)N1C1CCCCC1
inactive: [1] 97% | [2] 114% | [3] 98.8% | [4] 96% | [5] 86.2% | [6] 90.1% | [7] 108%

COc1ccc2cc1Oc1ccc(cc1)C[C@H]1c3c(cc4c(c3Oc3cc5c(cc3OC)CCN(C)[C@@H]5C2)OCO4)CCN1C
inactive: [1] 115% | [2] 52% | [3] 19% | [4] 55.3% | [5] 34.6% | [6] 19.2% | [7] 59.9% | [8] 55.2%

N#CC1=C(N)Oc2c(c(=O)[nH]c3ccc(Cl)cc23)C12C(=O)c1ccccc1C2=O
inactive: [1] 98.2% | [2] 89% | [3] 92.6% | [4] 86.5% | [5] 96.4% | [6] 95.7% | [7] 109% | [8] 90.7%

CC1(C)COB(OCC(C)(C)COB2OCC(C)(C)CO2)OC1
inactive: [1] 104% | [2] 105% | [3] 110% | [4] 110% | [5] 107% | [6] 101% | [7] 104% | [8] 103%

O=C(/C=C/c1cccs1)Nc1ncc(Cc2ccccc2F)s1
inactive: [1] 23.8% | [2] 52.3% | [4] 24.5% | [5] 17.1% | [6] 28.6% | [7] 44.4% | [8] 16.7%
active: [3] -64.4%

OCCn1cc(-c2nc(-c3c[nH]c4ncccc34)cs2)c2ccccc21
inactive: [1] 37.3% | [2] 76% | [3] 52.1% | [4] 91.5% | [5] 32.9% | [6] 85.2% | [7] 52% | [8] 48%

Nc1nc2ccccc2c2c(=O)c3cccc(Cl)c3sc12
inactive: [1] 38.7% | [2] 99.2% | [3] 96.9% | [4] 89% | [5] 12.2% | [6] 64.8% | [7] 63% | [8] 89.8%

Cn1ccc(=O)c(C(=O)Nc2nsc3ccc([N+](=O)[O-])cc23)c1
inactive: [1] 74.6% | [2] 69.8% | [3] 75.6% | [4] 56.5% | [5] 34.7% | [6] 56.2% | [7] 87% | [8] 65.3%

Nc1ncnc2c1C(c1ccccc1)c1ccc3ccccc3c1O2 (stereo not given)
inactive: [1] 55.7% | [2] 73.3% | [3] 79.3% | [4] 94.9% | [5] 67.4% | [6] 85.3% | [7] 102% | [8] 88.3%

C#CCOc1cccc(Nc2ncnc3cc(NC(=O)C=C)ccc23)c1
inactive: [4] 12.1% | [5] 20.4% | [7] 60.7% | [8] 24.6%
active: [1] 8.13% | [2] 7.82% | [3] -1.49% | [6] 2.37%

CN(C)Cc1ccc(O)c(C(=O)O)c1
inactive: [1] 109% | [2] 112% | [3] 107% | [4] 106% | [5] 107% | [6] 109% | [7] 109% | [8] 108%

Cc1cc(N2CCN(CC(=O)Nc3ccc4c(ccn4C)c3)CC2)nc(N2CCCCCC2)n1
inactive: [1] 65.4% | [2] 89.7% | [3] 95.2% | [4] 93.6% | [5] 77.9% | [6] 85.6% | [7] 127% | [8] 93.1%

O=S(=O)(c1ccccc1)n1cc2c(c1)-c1nc(Nc3ncccn3)sc1CC2
inactive: [1] 53% | [2] 63.8% | [3] 61.5% | [4] 65.1% | [5] 49.5% | [6] 23.1% | [7] 85% | [8] 82.8%

COc1c(C(=O)Nc2ccc(C)c(Br)c2)ccc2ccccc12
inactive: [1] 88.9% | [2] 101% | [3] 31.7% | [4] 81.1% | [5] 96% | [6] 96.5% | [7] 99.9% | [8] 81.2%

COc1ccc(C/C(C)=C(/c2ccc(OCCN(C)C)cc2)c2ccc(OC(=O)NCc3ccccc3)cc2)cc1
inactive: [1] 51.7% | [2] 82.5% | [3] 74.4% | [4] 61.5% | [5] 21.2% | [6] 52.1% | [7] 66.6% | [8] 72.6%

NC(=O)c1cccc(-n2ccc3cc(NC(=O)c4ccc(N5CCOCC5)c(C(F)(F)F)c4)ccc32)n1
inactive: [2] 45.3% | [3] 71.3% | [4] 68.2% | [5] 57.1% | [6] 44.5% | [7] 79.8% | [8] 33.3%
active: [1] 3.32%

CN(/C(N)=N/N=C/c1c2ccccc2cc2ccccc12)C1CCCCC1
inactive: [1] 30.8% | [2] 67.7% | [3] 57.5% | [4] 58.6% | [5] 32.8% | [6] 15.9% | [8] 59.6%
active: [7] -69.9%

CCOC(=O)c1cc2c(n1Cc1cc(OC)c(OC)c(OC)c1)-c1nc(N)sc1CCC2
inactive: [1] 43.3% | [2] 51.2% | [4] 43.4% | [5] 27.6% | [6] 34.1% | [7] 73.1% | [8] 30.8%
active: [3] -38.7%

COc1ccc(/C=N/C2=C(C#N)C(c3ccccc3)c3ccc4ccccc4c3O2)cc1 (stereo not given)
active: [3] -56.3% | [7] -6.81%
inactive: [1] 46.7% | [2] 12.9% | [4] 24.3% | [5] 12.2% | [6] 10.3% | [8] 17.5%

CC(=O)N1N=C(c2ccc(C(F)(F)F)c(F)c2)CC1c1[nH]c(C)c(C(=O)NCC(F)(F)F)c1C (stereo not given)
inactive: [1] 43.5% | [2] 89.9% | [3] 76.7% | [4] 94.3% | [5] 73.6% | [6] 34% | [7] 72.1% | [8] 60.2%

O=C(N/N=C/c1c(Cl)cccc1Cl)c1cccnc1Nc1cccc(C(F)(F)F)c1
inactive: [1] 15.7% | [2] 43% | [3] 36.2% | [4] 44.9% | [5] 23.2% | [6] 35.5% | [7] 72.2% | [8] 41.9%

CCN(CC)c1ccc(\C=N/N=C(N)/C(N)=N\N=C/c2ccc(N(CC)CC)cc2)cc1
inactive: [1] 104% | [2] 104% | [3] 101% | [4] 104% | [5] 106% | [6] 105% | [7] 114% | [8] 106%

CCCCNC(=O)Oc1ccc(/C(=C(/C)Cc2ccc(OC)cc2)c2ccc(OCCN(CC)CC)cc2)cc1
inactive: [1] 42.1% | [2] 87.1% | [3] 66.8% | [4] 93.3% | [5] 28.5% | [6] 42.7% | [7] 85.6% | [8] 85.1%

O=C1Nc2ccccc2/C1=C/c1nc2ccccc2c(=O)[nH]1
inactive: [1] 71.5% | [2] 95% | [3] 104% | [4] 102% | [5] 60.2% | [6] 76.7% | [7] 102% | [8] 96.4%

O=C1C(Cl)=C(NCCCCCCNC2=C(Cl)C(=O)c3ccccc3C2=O)C(=O)c2ccccc21
inactive: [1] 90.7% | [2] 91.2% | [3] 79.4% | [4] 73.3% | [5] 81.6% | [6] 88% | [7] 103% | [8] 98.1%

C#COc1cccc(Nc2c(C#N)cnc3ncc(NC(=O)CCl)cc23)c1
active: [1] 4.8% [6.25 µM] | [4] 9.61% [6.25 µM] | [5] 5.39% [6.25 µM] | [6] -3.66% [6.25 µM]
inactive: [2] 40.3% [6.25 µM] | [3] 41.4% [6.25 µM] | [7] 31.7% [6.25 µM] | [8] 31.4% [6.25 µM]

CC(=O)n1nc(C(=O)OC(C)(C)c2ccccc2)c2ccccc21
inactive: [1] 86.3% | [2] 99.6% | [3] 92.1% | [4] 103% | [5] 94% | [6] 94.8% | [7] 98.2% | [8] 94.7%

Cc1cc(N2CCN(CCNc3ccnc4cc(Cl)ccc34)CC2)nc(N2CCOCC2)n1
inactive: [1] 55.9% | [2] 74.2% | [3] 80.1% | [4] 79.4% | [5] 53.3% | [6] 38.5% | [7] 37.4% | [8] 76.6%
